Assay [1] in a line: antimalarial activity against Dd2 strain (AID 2302;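 active = growth inhibition above 50% at the single 2 µM test dose, taken to imply half-maximal potency below 2 µM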;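 note: 0% = DMSO untreated growth and 100% = chloroquine plus artemisinin killed control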). Conditions: P. falciparum Dd2 in RBCs, LDH growth readout, 72 h; at 2 µM; stronger effect = higher value.
A short description of assay [2]: HepG2 cytotoxicity, primary screen, cytotoxicity control for P. falciparum antimalarial project, cell-based, ATP luminescence (AID 2303;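 active = inhibition above 50%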;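 note: 0% = DMSO wells and 100% = digitonin-killed cells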). The following applies: HepG2 viability, 24-48 h, at 10 µM, stronger effect = higher value.
The target in assay [3] is L-lactate dehydrogenase (Plasmodium falciparum (isolate CDC / Honduras)) (UniProt Q27743). In words: PfLDH activity inhibition – cell lysate, 3D7 strain, counter-screen for P. falciparum growth inhibition project (AID 2304).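 Note: 0% = vehicle and 100% = reference inhibitor.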 The following applies: P. falciparum 3D7 crude extract, LDH APAD/NBT absorbance; at 2 µM; stronger effect = higher value.
Sequence of L-lactate dehydrogenase (Plasmodium falciparum (isolate CDC / Honduras)) (Q27743 whole entry, looked up): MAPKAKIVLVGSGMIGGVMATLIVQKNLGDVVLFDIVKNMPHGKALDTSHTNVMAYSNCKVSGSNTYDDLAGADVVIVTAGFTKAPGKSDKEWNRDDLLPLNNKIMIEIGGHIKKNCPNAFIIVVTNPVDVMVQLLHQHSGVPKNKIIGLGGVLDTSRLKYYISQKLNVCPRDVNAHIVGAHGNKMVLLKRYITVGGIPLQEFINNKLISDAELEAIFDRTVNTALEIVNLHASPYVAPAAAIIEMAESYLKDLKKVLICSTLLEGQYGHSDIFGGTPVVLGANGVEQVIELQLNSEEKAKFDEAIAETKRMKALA
A short description of assay [4]: inhibition of 3D7 malaria parasite growth – strain 3D7 (AID 2306).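 Note: 0% = DMSO wells and 100% = chloroquine plus artemisinin control wells.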 The following applies: P. falciparum 3D7 erythrocytic growth, LDH absorbance, 72 h; at 2 µM; stronger effect = higher value.
The target of assay [5] is Calcium-dependent protein kinase 1 (Plasmodium falciparum (isolate 3D7)) (UniProt P62344). In words: PfCDPK1 kinase inhibitors, biochemical, TCAMS library (AID 1159585; cut-off not given, nearly all actives have IC50 up to about 0.98 µM;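 note: inhibitors leave more ATP so luminescence rises with inhibition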). The following applies: recombinant PfCDPK1, Kinase-Glo ATP depletion luminescence.
Sequence of Calcium-dependent protein kinase 1 (Plasmodium falciparum (isolate 3D7)) (P62344 whole entry, looked up): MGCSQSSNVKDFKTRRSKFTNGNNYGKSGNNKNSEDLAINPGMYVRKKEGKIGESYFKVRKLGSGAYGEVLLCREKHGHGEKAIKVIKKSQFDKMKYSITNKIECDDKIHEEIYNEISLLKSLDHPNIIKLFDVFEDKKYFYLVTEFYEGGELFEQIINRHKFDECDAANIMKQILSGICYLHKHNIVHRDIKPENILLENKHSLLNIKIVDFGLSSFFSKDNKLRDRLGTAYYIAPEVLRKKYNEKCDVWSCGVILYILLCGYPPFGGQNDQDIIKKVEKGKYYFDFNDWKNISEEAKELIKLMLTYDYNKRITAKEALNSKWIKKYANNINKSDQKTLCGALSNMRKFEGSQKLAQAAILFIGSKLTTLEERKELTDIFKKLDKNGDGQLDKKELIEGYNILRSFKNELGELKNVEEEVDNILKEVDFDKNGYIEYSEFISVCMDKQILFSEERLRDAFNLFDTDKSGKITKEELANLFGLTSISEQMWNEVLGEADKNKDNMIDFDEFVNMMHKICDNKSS
The target in assay [6] is Plasmodium falciparum protein kinase 6 (PK6, PF3D7_1337100) (UniProt Q8IDW1). Briefly: PfPK6 kinase inhibitors, biochemical, TCAMS library (AID 1159586). Conditions: recombinant PfPK6, Kinase-Glo ATP depletion luminescence.
Sequence of Plasmodium falciparum protein kinase 6 (PK6, PF3D7_1337100) (Q8IDW1 1-305): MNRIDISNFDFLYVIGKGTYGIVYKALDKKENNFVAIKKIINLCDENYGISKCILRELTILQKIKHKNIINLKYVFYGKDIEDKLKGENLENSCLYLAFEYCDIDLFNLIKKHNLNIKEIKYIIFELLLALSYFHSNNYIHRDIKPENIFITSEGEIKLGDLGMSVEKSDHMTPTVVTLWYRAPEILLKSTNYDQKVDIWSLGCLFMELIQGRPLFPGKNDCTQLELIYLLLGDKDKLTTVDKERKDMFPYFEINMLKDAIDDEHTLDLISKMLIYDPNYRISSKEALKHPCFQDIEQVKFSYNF
In assay [7] the target is Protein kinase 7 (PK7), Plasmodium falciparum 3D7 (PF3D7_0213400) (UniProt Q7YTF7). Briefly: inhibition of Plasmodium PK7 catalytic activity – biochemical, TCAMS antimalarial set, Kinase-Glo luminescence (AID 1159587). Conditions: recombinant PfPK7, Kinase-Glo ATP depletion luminescence.
Sequence of Protein kinase 7 (PK7), Plasmodium falciparum 3D7 (PF3D7_0213400) (Q7YTF7 1-343): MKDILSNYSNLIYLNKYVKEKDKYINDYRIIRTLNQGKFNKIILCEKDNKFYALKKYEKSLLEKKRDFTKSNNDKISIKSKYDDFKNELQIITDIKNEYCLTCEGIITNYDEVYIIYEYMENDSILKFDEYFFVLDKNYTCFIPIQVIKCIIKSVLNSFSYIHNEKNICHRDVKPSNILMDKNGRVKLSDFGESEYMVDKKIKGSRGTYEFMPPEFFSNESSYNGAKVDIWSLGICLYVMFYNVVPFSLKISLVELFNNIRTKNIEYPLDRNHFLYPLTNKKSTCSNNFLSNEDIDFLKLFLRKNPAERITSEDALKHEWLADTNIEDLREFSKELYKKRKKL
The target in assay [8] is Calcium-dependent protein kinase 4 (Plasmodium falciparum (isolate 3D7)) (UniProt Q8IBS5). Briefly: PfCDPK4 kinase inhibitors, biochemical, TCAMS library (AID 1159588; cut-off not given, nearly all actives have IC50 up to about 0.91 µM). The following applies: recombinant PfCDPK4, Kinase-Glo ATP depletion luminescence.
Sequence of Calcium-dependent protein kinase 4 (Plasmodium falciparum (isolate 3D7)) (Q8IBS5 whole entry, looked up): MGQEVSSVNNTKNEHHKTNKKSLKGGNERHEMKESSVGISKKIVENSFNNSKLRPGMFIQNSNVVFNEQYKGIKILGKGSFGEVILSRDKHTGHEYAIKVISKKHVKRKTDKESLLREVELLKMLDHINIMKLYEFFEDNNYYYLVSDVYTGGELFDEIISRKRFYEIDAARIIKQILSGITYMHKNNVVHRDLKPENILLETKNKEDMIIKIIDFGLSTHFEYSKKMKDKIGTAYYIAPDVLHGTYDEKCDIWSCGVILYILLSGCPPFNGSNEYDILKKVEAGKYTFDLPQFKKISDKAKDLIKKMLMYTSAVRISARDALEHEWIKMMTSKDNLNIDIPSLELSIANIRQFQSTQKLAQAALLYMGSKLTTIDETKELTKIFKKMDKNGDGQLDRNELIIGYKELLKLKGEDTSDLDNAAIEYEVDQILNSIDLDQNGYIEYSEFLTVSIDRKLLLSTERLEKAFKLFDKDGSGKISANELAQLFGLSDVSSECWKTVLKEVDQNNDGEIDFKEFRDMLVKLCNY
Assay [9] has as its target 6-phosphogluconate dehydrogenase, decarboxylating (Homo sapiens) (UniProt P52209). In words: 6PGD enzyme inhibitors, primary screen, biochemical, human, recombinant enzyme, NADPH absorbance (AID 1159550;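 active = at least 20% inhibition of 6-phosphogluconate dehydrogenase activity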). Conditions: recombinant 6PGD, NADPH absorbance 341 nm; at 10 µM; stronger effect = higher value.
Assay [10] addresses NAD(+) hydrolase SARM1 (Homo sapiens) (UniProt Q6SZW1). In words: SARM1 TIR NADase inhibitors, cell lysate, NAD-Glo luminescence (AID 1508614;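 active = compound whose remaining NAD level is above about 45 nM, limit read from the data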;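 note: higher remaining NAD means stronger inhibition of SARM1 NADase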). Conditions: SAM-TIR HEK293T lysate NADase, at 1 µM, stronger effect = higher value.
Assay [11] concerns the target Mitogen-activated protein kinase 7 (Homo sapiens) (UniProt Q13164). In words: ERK5 transactivation activators in reporter cells, primary screen, cell-based, HTS (AID 1508626;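 active = luciferase signal above three times the same-plate solvent-only control wells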;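 note: luciferase driven by Gal4-ERK5 fusion binding five Gal4 sites before minimal TATA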). Conditions: HeLa Gal4-ERK5 transactivation, 18 h, at 5 µM, stronger effect = higher value.
The target of assay [12] is ATP-dependent translocase ABCB1 (Homo sapiens) (UniProt P08183). In words: MDR1 (ABCB1) efflux transporter inhibition, cell-based (AID 377; in the data active = fluorescence slope change above about 50%). The following applies: MDR1-expressing cells, fluorescent substrate accumulation slope; stronger effect = higher value; concentration not given here.
Sequence of ATP-dependent translocase ABCB1 (Homo sapiens) (P08183 whole entry, looked up): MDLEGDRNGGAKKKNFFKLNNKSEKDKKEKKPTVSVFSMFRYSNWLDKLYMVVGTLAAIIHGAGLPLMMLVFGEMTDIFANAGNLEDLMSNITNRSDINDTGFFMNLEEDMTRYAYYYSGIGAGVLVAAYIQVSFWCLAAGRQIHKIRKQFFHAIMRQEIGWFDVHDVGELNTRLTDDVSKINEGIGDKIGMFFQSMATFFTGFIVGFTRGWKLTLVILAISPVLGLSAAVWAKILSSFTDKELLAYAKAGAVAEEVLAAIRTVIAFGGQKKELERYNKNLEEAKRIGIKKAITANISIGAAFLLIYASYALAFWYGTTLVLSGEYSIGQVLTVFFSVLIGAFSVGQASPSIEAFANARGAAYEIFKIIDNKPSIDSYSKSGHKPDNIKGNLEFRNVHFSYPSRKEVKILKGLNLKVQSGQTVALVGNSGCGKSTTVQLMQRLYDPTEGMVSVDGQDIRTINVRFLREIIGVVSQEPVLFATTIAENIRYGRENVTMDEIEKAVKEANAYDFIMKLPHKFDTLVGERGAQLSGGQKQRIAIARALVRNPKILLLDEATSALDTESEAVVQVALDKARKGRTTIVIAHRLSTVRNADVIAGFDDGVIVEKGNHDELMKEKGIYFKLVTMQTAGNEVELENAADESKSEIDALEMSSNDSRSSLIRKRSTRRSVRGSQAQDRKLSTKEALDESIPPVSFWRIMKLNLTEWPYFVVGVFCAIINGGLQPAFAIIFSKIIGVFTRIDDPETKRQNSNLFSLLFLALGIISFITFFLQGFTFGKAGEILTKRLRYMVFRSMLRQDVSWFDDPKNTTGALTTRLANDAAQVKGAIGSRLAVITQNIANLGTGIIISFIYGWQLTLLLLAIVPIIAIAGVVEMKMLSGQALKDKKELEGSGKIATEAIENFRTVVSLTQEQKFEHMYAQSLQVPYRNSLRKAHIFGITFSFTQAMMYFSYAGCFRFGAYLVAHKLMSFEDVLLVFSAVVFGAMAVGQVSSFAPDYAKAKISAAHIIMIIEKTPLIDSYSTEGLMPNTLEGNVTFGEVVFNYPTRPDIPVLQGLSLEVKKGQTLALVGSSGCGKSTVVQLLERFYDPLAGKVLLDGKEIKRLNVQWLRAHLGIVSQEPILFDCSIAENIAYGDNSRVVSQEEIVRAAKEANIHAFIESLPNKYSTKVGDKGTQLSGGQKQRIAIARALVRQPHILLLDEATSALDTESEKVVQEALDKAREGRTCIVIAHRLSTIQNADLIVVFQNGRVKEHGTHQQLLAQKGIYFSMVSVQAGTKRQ
Assay [13] in a line: liver-stage malaria parasite growth inhibition, primary screen, cell-based, HepG2, luciferase luminescence, HepG2 viability (AID 624349; in the data active = parasite load remaining mostly below about 12%, no sharp cut-off; inactive = mostly above about 10%;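 note: 100% = mean of DMSO negative control wells on the same plate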). Conditions: P. berghei liver stage in HepG2, luciferase luminescence, concentration not given here; parasite load remaining: stronger effect = lower value; viability: measured here: HepG2 viability without parasites.
Assay [14] is described as follows: sensitizers of A549 cells to miR-34 induction, primary screen, imaging, A549 dox-inducible miR-34, nuclei and caspase counts (AID 1347080;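 active = compounds whose cell count with miR-34 switched on is under 0.7 times the count with it off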). The following applies: A549 miR-34 inducible, Hoechst nuclei count, 48 h.
Assay [15] is described as follows: hESC survival regulators, cell-based (AID 493140).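 Note: cells exposed to compounds for four days before counting.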 Conditions: human embryonic stem cell survival screen; stronger effect = higher value.

Results filed as inconclusive are left out. For part of these data: Potency and affinity values are given separately. The source made the active and inactive calls. Unless noted, the rule behind the calls is not given here.

Sequence of Mitogen-activated protein kinase 7 (Homo sapiens) (Q13164 whole entry, looked up, the tested form may be a part): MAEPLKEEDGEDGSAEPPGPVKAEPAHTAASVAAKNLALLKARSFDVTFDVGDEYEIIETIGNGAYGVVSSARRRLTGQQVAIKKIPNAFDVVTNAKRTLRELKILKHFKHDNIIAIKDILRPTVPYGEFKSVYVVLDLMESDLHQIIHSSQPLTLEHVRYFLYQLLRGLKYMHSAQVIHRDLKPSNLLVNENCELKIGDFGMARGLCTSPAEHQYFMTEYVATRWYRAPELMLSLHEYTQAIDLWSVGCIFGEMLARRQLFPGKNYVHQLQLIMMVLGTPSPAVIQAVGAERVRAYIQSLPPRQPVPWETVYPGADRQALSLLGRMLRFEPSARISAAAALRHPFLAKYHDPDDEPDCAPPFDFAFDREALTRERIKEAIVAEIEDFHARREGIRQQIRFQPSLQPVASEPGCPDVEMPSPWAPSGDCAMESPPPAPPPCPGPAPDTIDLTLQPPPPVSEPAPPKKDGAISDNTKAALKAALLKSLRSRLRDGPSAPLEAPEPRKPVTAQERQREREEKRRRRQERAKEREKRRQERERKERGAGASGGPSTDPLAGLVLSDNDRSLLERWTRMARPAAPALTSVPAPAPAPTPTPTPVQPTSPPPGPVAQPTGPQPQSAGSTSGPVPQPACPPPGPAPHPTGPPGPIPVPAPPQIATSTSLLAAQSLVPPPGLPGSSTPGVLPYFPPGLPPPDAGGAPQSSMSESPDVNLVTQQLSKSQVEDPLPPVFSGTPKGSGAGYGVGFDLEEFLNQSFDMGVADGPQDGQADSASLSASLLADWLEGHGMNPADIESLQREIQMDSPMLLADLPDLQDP
Sequence of 6-phosphogluconate dehydrogenase, decarboxylating (Homo sapiens) (P52209 whole entry, looked up): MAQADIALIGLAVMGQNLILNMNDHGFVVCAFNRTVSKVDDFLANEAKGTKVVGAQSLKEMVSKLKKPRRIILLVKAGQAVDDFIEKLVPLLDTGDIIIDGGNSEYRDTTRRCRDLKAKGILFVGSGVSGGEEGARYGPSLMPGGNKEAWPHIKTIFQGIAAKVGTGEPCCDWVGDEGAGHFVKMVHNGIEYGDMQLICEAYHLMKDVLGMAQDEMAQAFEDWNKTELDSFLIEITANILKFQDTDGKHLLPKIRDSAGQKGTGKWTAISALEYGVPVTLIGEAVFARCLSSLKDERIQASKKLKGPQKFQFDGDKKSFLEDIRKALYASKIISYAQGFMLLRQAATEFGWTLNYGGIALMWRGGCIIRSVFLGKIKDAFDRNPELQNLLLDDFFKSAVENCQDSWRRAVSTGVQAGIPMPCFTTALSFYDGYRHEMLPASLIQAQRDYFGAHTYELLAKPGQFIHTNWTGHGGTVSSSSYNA

Turning to `Cn1nc(-c2ccc(S(=O)(=O)N3CCC(CN4CCC(c5c[nH]c6ccccc56)CC4)CC3)s2)cc1C(F)(F)F`, the growth inhibition in assay [1] was 48% (inactive); in assay [4], 93% (active). Further, the inhibition was 16% (inactive) in assay [2] and -6% (inactive) in assay [3]. Moreover, the outcome in assay [5], in assay [6], in [7] and in assay [8] was inactive.
Consider `C[C@@H]1[C@H](O)[C@@H](C)/C=C/C=C/CC/C=C/C=C/C=C/C=C/C(O[C@H]2O[C@H](C)[C@@H](O)[C@H](N)[C@@H]2O)CC2O[C@](O)(CC(O)C(O)CCC(O)CC(O)CC(O)CC(=O)O[C@H]1C)CC(O)C2C(=O)O` (stereo not given in full), for which the inhibition in assay [9] was 8.65% (inactive). In addition, the remaining NAD in assay [10] is 10 nM (inactive). The luciferase signal in assay [11] was 56 AU (inactive).
Turning to `COC(=O)COc1cc(Cl)c(Cl)cc1Cl`, the inhibition in [9] was -16.9% (inactive). Also, the luciferase signal in assay [11] was 92 AU (inactive).
As for `CC[C@H]1CN2CC[C@@H]1C[C@H]2[C@H](O)c1cc[n+]([O-])c2ccc(OC)cc12`, the outcome in assay [5], in assay [6], in assay [7] and in assay [8] was inactive.
For `O=C(NC1CCC(CN2CCC(c3c[nH]c4ccccc34)CC2)CC1)[C@H]1Cc2ccccc2CN1` (stereo not given in full), the growth inhibition in assay [1] was 35% (inactive); in assay [4] it was 89% (active). For the same molecule, the inhibition was 29% (inactive) in assay [2] and 3% (inactive) in [3]. In addition, the result in assay [5], in assay [6], in assay [7] and in [8] was inactive.
Consider `CC(=O)[O-].CC(=O)[O-].[Cd+2]`, for which, in assay [9], the inhibition is 6.37% (inactive). Further, the luciferase signal in assay [11] is 740 AU (inactive).
As for `COc1cc2c(cc1O)C[C@H]1c3c(cc(O)c(OC)c3-2)CCN1C`, the fluorescence slope change in assay [12] was 14.6% (inactive). Besides, the parasite load remaining in [13] is 91.1% (inactive). Further, the viability in assay [13] was found to be 118%. Moreover, the inhibition in assay [9] is 3.02% (inactive). For the same molecule, the fold change in assay [14] (stronger effect = lower value, cell number ratio, induced over uninduced) was 0.885 (inactive); in assay [14] (measured here: relative caspase fold change +Dox/-Dox), 1.54. For the same molecule, the cell count in [14] (measured here: total cells with miR-34 induction, stronger effect = lower value) is 8000; in [14] (measured here: total cells without miR-34 induction) it was 9040. Further, the luciferase signal in assay [11] is 56 AU (inactive).
For `CN1Cc2c(ccc3c2OCO3)[C@@H]2[C@H]1c1cc3c(cc1C[C@@H]2O)OCO3`, the fluorescence slope change in assay [12] is 54.5% (active). In addition, in assay [15], the survival was 0.417 (inactive). In assay [13], the parasite load remaining is 92.6% (inactive) and the viability stood at 77.6%. For the same molecule, the inhibition in assay [9] was 7.55% (inactive).
Turning to `CC[C@@H](C)C(=O)O[C@H]1[C@H](O)[C@H]2[C@@H](CN3C[C@@H](C)CC[C@H]3[C@@]2(C)O)[C@@H]2C[C@]34O[C@]5(O)[C@@H](OC(=O)[C@@](C)(O)CC)CC[C@@]3(C)[C@@H]5[C@@H](OC(C)=O)[C@@H](OC(C)=O)[C@H]4[C@@]21O`, the inhibition in assay [9] was -7.64% (inactive). Besides, the luciferase signal in assay [11] is 108 AU (inactive).
Take `O=C(O)CNCP(=O)(O)O`: the inhibition in assay [9] is 3.86% (inactive). Moreover, in assay [11], the luciferase signal was 40 AU (inactive).

(Values after PubChem BioAssay.)
